In PubChem BioAssay (Tox21):
Values joined by “and” are separate entries in the source; they are usually repeats but may differ in a detail not shown here. Equal entries are not always repeated. Where a structure was tested more than once in an assay, its records may differ in their call. Active and inactive are the calls of the source. Unless noted, calls follow the shape of the dose curve; as a rule, active = well fitted curve in the direction sought with a large enough effect in the repeat runs; inconclusive = weak or mixed curves; inactive = no such curve, though single readings can be large; an effect the other way counts as inactive or inconclusive.

Columns and labels:
[1] = qHTS assay to identify small molecule antagonists of the thyroid receptor (TR) signaling pathway - cell viability counter screen (AID 743064); also: nearly all actives have a fitted effect of over 50% in size; also: potency is read from the fitted curve at half-maximal effect
In short: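 Plate GH3.TRE-Luc cells; incubate 4 h at 37 °C; add compound, then T3 to 1 nM final; incubate 23.5 h; add CellTiter-Fluor; incubate 30 min at 37 °C, 5% CO2; read fluorescence.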

[2] = qHTS assay to identify small molecule antagonists of the thyroid receptor (TR) signaling pathway (AID 743065); also: nearly all actives have a fitted effect of over 55% in size; also: potency is read from the fitted curve at half-maximal effect
In short: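 GH3.TRE-Luc rat pituitary cells carrying two TR response elements driving luciferase were plated for 4 h, given compound plus 1 nM T3 (final), and incubated 23.5 h at 37 C. ONE-Glo luminescence measured reporter inhibition; CellTiter-Fluor fluorescence tracked cytotoxicity.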

[3] = tested on: thyroid hormone receptor (rat, GH3 cells); assay: qHTS assay to identify small molecule agonists of the thyroid receptor (TR) signaling pathway (AID 743066; calls by dose curve)
[4] = qHTS assay to identify small molecule antagonists of the estrogen receptor alpha (ER-alpha) signaling pathway - cell viability counter screen (AID 743074; calls by dose curve;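 also: HEK293 cells carrying ER-alpha-UAS-bla reporter stimulated with 17beta-estradiol; nearly all actives have a fitted effect of over 45% in size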; also: potency is read from the fitted curve at half-maximal effect)
[5] = qHTS assay to identify small molecule antagonists of the estrogen receptor alpha (ER-alpha) signaling pathway using the BG1 cell line - cell viability counter screen (AID 743081);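 also: compound given together with 17beta-estradiol as the ER stimulus; series mostly up to about 70 µM; nearly all actives have a fitted effect of over 45% in size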
Aromatase (Homo sapiens) = Aromatase (Homo sapiens) (UniProt P11511); assay: qHTS assay to identify aromatase inhibitors (AID 743083); also: nearly all actives have a fitted effect of over 55% in size; also: potency is read from the fitted curve at half-maximal effect
[6] = qHTS assay to identify aromatase inhibitors - cell viability counter screen (AID 743084);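 also: cells stimulated with testosterone during compound exposure; nearly all actives have a fitted effect of over 55% in size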; also: potency is read from the fitted curve at half-maximal effect
[7] = target: Aryl hydrocarbon receptor (Homo sapiens) (UniProt P35869); assay: qHTS assay to identify small molecule that activate the aryl hydrocarbon receptor (AhR) signaling pathway (AID 743085); also: nearly all actives have a fitted effect of over 15% in size; also: potency is read from the fitted curve at half-maximal effect;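 as to activation: HG2L7.5c1 human HepG2 liver cells with stably integrated DRE-driven firefly reporter; series mostly up to about 70 µM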
In short: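 Steps: seed HepG2-AhR-luc cells; allow 5 h at 37C; pin-transfer test compound or vehicle; incubate 24 h at 37C; add viability dye (30 min, 37C) and read fluorescence; add luciferase substrate (30 min, RT) and read luminescence.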

[8] = qHTS assay to identify small molecule that activate the aryl hydrocarbon receptor (AhR) signaling pathway - cell viability counter screen (AID 743086);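 also: HepG2 liver cells carrying the AhR DRE luciferase reporter; series mostly up to about 70 µM; nearly all actives have a fitted effect of over 45% in size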
In short: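 HepG2-AhR-luc (HG2L7.5c1) cells, 4000/well, were preincubated 5 h at 37C, exposed to compound in qHTS format for 24 hr at 37C, then given CellTiter-Fluor for 30 min; viability was read as fluorescence in the reporter wells.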

[9] = target: Peroxisome proliferator-activated receptor gamma (Homo sapiens) (UniProt P37231); assay: qHTS assay to identify small molecule antagonists of the peroxisome proliferator-activated receptor gamma (PPARg) signaling pathway (AID 743191; calls by dose curve; also: nearly all actives have a fitted effect of over 30% in size; also: potency is read from the fitted curve at half-maximal effect)
In short: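 GeneBLAzer PPARg UAS-bla HEK293H cells carrying a UAS-driven beta-lactamase reporter were plated at 3000 cells/well, preincubated 5 h at 37C, then given compound for 17 h at 37C; LiveBLAzer B/G FRET substrate was read after 1 h at room temperature.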

[10] = qHTS assay to identify small molecule antagonists of the peroxisome proliferator-activated receptor gamma (PPARg) signaling pathway - cell viability counter screen (AID 743194); conditions: Potency: co-treated with 50 nM rosiglitazone unless noted; also: nearly all actives have a fitted effect of over 55% in size; also: potency is read from the fitted curve at half-maximal effect
In short: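 PPARg-UAS-bla HEK293H cells were plated, rested 5 h at 37 C, then treated with compounds plus rosiglitazone (50 nM final) for 17 h at 37 C; viability was then read by CellTiter-Glo luminescence after 30 min at room temperature.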

[11] = qHTS assay for small molecule agonists of the antioxidant response element (ARE) signaling pathway - cell viability counter screen (AID 743203; calls by dose curve; also: nearly all actives have a fitted effect of over 55% in size; also: potency is read from the fitted curve at half-maximal effect)
In short: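 Cells (ARE-bla HepG2, 2,000/well) receive DMSO-dissolved compounds after a 5 hrs rest. Plates incubate 16 hrs at 37C/5% CO2. CellTiter-Glo luminescence is then recorded after 30 min at room temperature.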

[12] = qHTS assay for small molecule activators of the heat shock response signaling pathway - cell viability counter screen (AID 743209); also: nearly all actives have a fitted effect of over 50% in size; also: potency is read from the fitted curve at half-maximal effect
In short: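 Quantitative HTS format, Tox21 10K library. HeLa cells carrying an HSE-driven beta-lactamase reporter were treated 5 h at 37 C, then assessed for viability by CellTiter-Glo luminescence.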

[13] = qHTS assay for small molecule activators of the heat shock response signaling pathway (AID 743210; active = well fitted activation curve with a large enough effect in the signal ratio in the repeat runs, with a control signal flat, not every such curve was filed as active; inconclusive = weak or mixed curves; the % refers to the signal ratio;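 also: HeLa cells with beta-lactamase reporter driven by heat shock elements; series mostly up to about 63 µM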)
In short: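 Reporter gene assay: HeLa cells stably bearing an HSE-bla construct, compound treatment 5 h at 37 C, LiveBLAzer substrate 2.5 h at RT, fluorescence intensity.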

[14] = target: Estrogen receptor (Homo sapiens) (UniProt P03372); assay: qHTS assay to identify small molecule agonists of the estrogen receptor alpha (ER-alpha) signaling pathway (AID 743075; calls by dose curve;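 also: HEK293 GripTite cells with ER-alpha and UAS-driven beta-lactamase reporter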)
[15] = target: Estrogen receptor (Homo sapiens) (UniProt P03372); assay: qHTS assay to identify small molecule agonists of the estrogen receptor alpha (ER-alpha) signaling pathway using the BG1 cell line (AID 743079); also: nearly all actives have a fitted effect of over 20% in size
[16] = qHTS assay to identify small molecule antagonists of the estrogen receptor alpha (ER-alpha) signaling pathway using the BG1 cell line (AID 743080; calls by dose curve;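 also: BG1 cells stimulated with 17beta-estradiol alongside compound; nearly all actives have a fitted effect of over 25% in size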; also: potency is read from the fitted curve at half-maximal effect)
In short: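 BG1-Luc-4E2 cells (endogenous full-length ER-alpha, stable 4×ERE-luciferase) were starved 5 days in phenol-red-free medium with 10% charcoal-stripped FBS, plated 24 h, then given compound plus 17beta-estradiol for 21.5 h at 37 C; ONE-Glo luminescence read after 30 min.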

[17] = qHTS assay for small molecule agonists of the antioxidant response element (ARE) signaling pathway (AID 743202; active = well fitted activation curve with a large enough effect in the signal ratio in the repeat runs, not every such curve was filed as active; inconclusive = weak or mixed curves, or effect the other way; inactive = no such curve, though single readings can be large or run the other way; the % refers to the signal ratio; also: potency is read from the fitted curve at half-maximal effect)
In short: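 Compounds delivered in DMSO to ARE-bla HepG2 cells (2,000 cells/well, pre-incubated 5 h) and left 16 h at 37 C. LiveBLAzer B/G FRET substrate then added for 2 h at RT before fluorescence reading.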

[18] = target: Peroxisome proliferator-activated receptor gamma (Homo sapiens) (UniProt P37231); assay: qHTS assay to identify small molecule agonists of the peroxisome proliferator-activated receptor gamma (PPARg) signaling pathway (AID 743094; active = well fitted activation curve with a large enough effect in the signal ratio in the repeat runs, not every such curve was filed as active; inconclusive = weak or mixed curves, or effect the other way; inactive = no such curve, though single readings can be large or run the other way; the % refers to the signal ratio)
In short: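 Stably transfected HEK293H cells (GeneBLAzer PPARg UAS-bla) were incubated with test substances for 17 h at 37C after a 5 h pre-incubation; beta-lactamase activity was then detected by FRET substrate fluorescence.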

[19] = target: Estrogen receptor (Homo sapiens) (UniProt P03372); assay: qHTS assay to identify small molecule antagonists of the estrogen receptor alpha (ER-alpha) signaling pathway (AID 743069; active = well fitted curve in the direction sought with a large enough effect in the signal ratio in the repeat runs, not every such curve was filed as active; inconclusive = weak or mixed curves, or effect the other way; inactive = no such curve, though single readings can be large or run the other way; the % refers to the signal ratio; also: potency is read from the fitted curve at half-maximal effect)
In short: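 Estradiol-stimulated ER-alpha-UAS-bla HEK293 cells, 18 hr compound exposure at 37C. LiveBLAzer B/G substrate, 2 hr RT, fluorescence read.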

Measured: Potency

Peroxisome proliferator-activated receptor gamma (Homo sapiens), sequence (P37231 whole entry, looked up): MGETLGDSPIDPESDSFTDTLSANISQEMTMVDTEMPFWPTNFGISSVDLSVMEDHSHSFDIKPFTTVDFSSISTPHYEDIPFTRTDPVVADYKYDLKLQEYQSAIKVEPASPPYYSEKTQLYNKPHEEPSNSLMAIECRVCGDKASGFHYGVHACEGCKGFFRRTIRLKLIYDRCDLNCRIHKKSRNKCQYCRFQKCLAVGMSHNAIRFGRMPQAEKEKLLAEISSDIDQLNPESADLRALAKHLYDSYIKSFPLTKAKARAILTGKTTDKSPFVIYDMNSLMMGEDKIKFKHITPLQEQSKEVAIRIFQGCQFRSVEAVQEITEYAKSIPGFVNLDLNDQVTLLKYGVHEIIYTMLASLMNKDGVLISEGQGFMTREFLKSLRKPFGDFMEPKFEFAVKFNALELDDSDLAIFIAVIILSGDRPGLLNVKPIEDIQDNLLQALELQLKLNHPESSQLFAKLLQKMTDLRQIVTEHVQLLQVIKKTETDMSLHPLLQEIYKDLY
Estrogen receptor (Homo sapiens), sequence (P03372 whole entry, looked up): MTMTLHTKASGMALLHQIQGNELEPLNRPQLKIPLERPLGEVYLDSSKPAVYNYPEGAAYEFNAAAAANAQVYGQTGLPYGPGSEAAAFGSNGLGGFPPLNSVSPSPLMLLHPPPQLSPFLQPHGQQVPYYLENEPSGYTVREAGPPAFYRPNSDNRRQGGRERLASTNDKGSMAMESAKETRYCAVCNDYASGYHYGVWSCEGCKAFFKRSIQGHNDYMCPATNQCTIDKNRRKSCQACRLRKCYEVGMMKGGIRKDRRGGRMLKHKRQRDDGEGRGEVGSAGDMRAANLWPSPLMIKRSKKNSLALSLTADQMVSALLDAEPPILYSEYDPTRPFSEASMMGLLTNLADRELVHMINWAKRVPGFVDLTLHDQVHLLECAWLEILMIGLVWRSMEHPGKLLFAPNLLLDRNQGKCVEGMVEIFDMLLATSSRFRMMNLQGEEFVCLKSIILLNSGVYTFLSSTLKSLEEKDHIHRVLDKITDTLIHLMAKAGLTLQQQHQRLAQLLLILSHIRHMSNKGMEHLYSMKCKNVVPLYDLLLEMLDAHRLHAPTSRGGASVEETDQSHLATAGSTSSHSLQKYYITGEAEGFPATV
Aromatase (Homo sapiens), sequence (P11511 whole entry, looked up): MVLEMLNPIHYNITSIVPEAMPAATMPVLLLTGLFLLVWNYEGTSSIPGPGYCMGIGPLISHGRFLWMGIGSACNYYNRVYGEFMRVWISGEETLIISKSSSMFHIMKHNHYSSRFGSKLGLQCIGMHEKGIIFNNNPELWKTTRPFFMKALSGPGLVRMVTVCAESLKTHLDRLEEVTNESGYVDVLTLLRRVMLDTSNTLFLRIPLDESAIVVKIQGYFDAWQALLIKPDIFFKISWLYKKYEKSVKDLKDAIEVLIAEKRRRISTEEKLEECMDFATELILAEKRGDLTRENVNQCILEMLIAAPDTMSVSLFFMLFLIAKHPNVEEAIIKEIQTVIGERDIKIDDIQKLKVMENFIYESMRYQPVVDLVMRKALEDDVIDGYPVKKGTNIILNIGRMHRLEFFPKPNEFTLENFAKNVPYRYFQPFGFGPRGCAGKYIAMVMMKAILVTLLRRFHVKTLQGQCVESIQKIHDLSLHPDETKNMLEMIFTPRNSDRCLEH
Aryl hydrocarbon receptor (Homo sapiens), sequence (P35869 whole entry, looked up): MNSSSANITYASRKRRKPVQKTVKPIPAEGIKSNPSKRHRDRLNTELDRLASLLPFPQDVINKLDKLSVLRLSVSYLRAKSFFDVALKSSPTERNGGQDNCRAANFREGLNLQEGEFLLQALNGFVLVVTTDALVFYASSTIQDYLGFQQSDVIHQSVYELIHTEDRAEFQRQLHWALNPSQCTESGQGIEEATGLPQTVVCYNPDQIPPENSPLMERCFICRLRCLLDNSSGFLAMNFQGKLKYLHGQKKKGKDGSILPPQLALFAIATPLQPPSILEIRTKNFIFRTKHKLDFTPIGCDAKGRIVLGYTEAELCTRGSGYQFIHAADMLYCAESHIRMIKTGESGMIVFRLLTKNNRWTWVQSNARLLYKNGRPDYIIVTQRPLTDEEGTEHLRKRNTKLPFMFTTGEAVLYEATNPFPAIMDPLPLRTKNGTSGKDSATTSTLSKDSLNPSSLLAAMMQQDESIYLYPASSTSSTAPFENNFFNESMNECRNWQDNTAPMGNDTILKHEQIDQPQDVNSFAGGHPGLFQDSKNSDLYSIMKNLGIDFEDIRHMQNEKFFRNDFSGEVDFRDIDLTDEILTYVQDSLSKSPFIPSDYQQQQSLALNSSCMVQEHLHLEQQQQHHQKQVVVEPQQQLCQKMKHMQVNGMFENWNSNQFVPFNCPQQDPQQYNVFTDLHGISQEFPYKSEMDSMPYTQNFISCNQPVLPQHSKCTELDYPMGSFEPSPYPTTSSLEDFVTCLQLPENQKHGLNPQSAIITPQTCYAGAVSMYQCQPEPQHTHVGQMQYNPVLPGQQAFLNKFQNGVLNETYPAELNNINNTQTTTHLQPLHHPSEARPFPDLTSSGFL

CCOP(=S)(OCC)O/N=C(\C#N)c1ccccc1
active: [7] 10.6 µM and 21.7 µM
not listed: [14] | [15] | [16] | [17] | [18] | [19]
inactive: all other assays above

CCc1cccc(CC)c1N(COC)C(=O)CCl
active: [2] 54.5 µM | Aromatase (Homo sapiens) 61.1 µM | [17] 4.19 µM and 4.86 µM
not listed: [6] | [9] | [10] | [13] | [18] | [19]
inactive: all other assays above

Oc1cc(Cl)ccc1Oc1ccc(Cl)cc1Cl
inactive and 24.8 µM (active): Aromatase (Homo sapiens)
inactive: [3] | [5] | [18]
inactive and 11.2 µM (active): [4]
inactive and 22.2 µM (active): [6]
inactive and 21 µM (active): [7]
active: [1] 11.5 µM | [2] 8.84 µM | [10] 6.31 µM | [11] 27.9 µM | [12] 30.7 µM and 29.8 µM

C=CCc1ccc2c(c1)OCO2
not listed: [7] | [9] | [14] | [15] | [16] | [18] | [19]
inactive: all other assays above

Oc1c(Cl)c(Cl)c(Cl)c(Cl)c1Cl
inactive: [3] | [14] | [5] | Aromatase (Homo sapiens) | [6] | [8] | [12] | [13]
active: [1] 26.8 µM | [2] 8.46 µM and 27.2 µM | [19] 8.54 µM [inconclusive] | [16] 59.9 µM and 27.2 µM | [7] 3.37 µM | [9] 3.4 µM

CC(O)CCO (stereo not drawn)
not listed: [14] | [15] | [16] | [19]
inactive: all other assays above
